NPC1 prom act: activators of NPC1 promoter | 320,000 compounds, 2.4% hits | Huh7 NPC1 promoter luciferase reporter, 24 h | AID 485313 | Potency, µM (doses to about 9.22 µM), for the others: at the highest dose activation, most hits filed as activators; note: % of control where 0% means no effect; nearly all actives have a fitted effect of over 60% in size
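Quantitative HTS used a cell-based reporter: Huh7 cells stably bearing the NPC1 promoter upstream of luciferase were treated with compounds for 24 h, and promoter activation was read as luminescence.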
Luc counter: Kinase-Glo luciferase inhibition (counter-screen); Q27757; Kinase-Glo luciferase, ATP luminescence, 8 min; Potency, µM (titrated, usually from 38.3 µM), for the others: top-dose activity change, negative = inhibition, most hits filed as inhibitors; 200,000 compounds, 0.28% hits; note: % is set by controls: 0 for no effect and ±100 for the full control effect; nearly all actives have a fitted effect of over 60% in size
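Compounds were added to a substrate mix at pH 7.2 (50 mM imidazole, 10 uM ATP, within the enzyme's linear range), followed by Kinase-Glo detection reagent; luminescence was measured after 8 minutes at ambient temperature.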
SMN2 splice up: enhancers of SMN2 splice variant expression; Potency, µM (titrated, usually from 46.1 µM), without a hit: top-dose activity change, positive = activation, most hits filed as activators; 210,000 compounds, 2.8% hits; HEK293 SMN2-luciferase splicing reporter, luminescence, 30-36 h; note: % of control where 0% means no effect; nearly all actives have a fitted effect of over 55% in size
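HEK293 cells carry an SMN2 […]–luciferase reporter in which exon 7 inclusion puts luciferase in frame. Cells were plated 10-12 h before compound addition, then incubated 30-36 h at 37C. ONE-Glo luminescence was read; sodium butyrate at 4.5 mM final served as control.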
Rab9 promoter act: activates the Rab9 promoter; Huh7 Rab9 promoter-luciferase reporter, luminescence, 24 h; Potency, µM (titrated, usually from 9.22 µM), inactives show at the top dose activation, negative = inhibition, usual class: activators; 320,000 compounds, 2.8% hits; note: % of control where 0% means no effect; nearly all actives have a fitted effect of over 60% in size
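Quantitative HTS format; Huh7 Rab9-luciferase reporter cells (1500/well) receive compound 2 h post-plating, incubate 24 h at 37 °C, then get luciferase reagent for 10 min before luminescence reading.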
FLuc modulator: firefly luciferase modulation, counter-screen for miR-21 project. P08659. purified FLuc, Km substrates, luminescence inhibition. Potency, µM (doses to about 57.5 µM), for inactives: at the highest dose activity change, negative = inhibition, actives largely listed as inhibitors. 360,000 compounds, 6.9% hits. AID 588342;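 note: plate controls were vehicle for no effect and reference inhibitor for full effect; nearly all actives have a fitted effect of over 55% in size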
Target sequence (P08659 whole entry, looked up): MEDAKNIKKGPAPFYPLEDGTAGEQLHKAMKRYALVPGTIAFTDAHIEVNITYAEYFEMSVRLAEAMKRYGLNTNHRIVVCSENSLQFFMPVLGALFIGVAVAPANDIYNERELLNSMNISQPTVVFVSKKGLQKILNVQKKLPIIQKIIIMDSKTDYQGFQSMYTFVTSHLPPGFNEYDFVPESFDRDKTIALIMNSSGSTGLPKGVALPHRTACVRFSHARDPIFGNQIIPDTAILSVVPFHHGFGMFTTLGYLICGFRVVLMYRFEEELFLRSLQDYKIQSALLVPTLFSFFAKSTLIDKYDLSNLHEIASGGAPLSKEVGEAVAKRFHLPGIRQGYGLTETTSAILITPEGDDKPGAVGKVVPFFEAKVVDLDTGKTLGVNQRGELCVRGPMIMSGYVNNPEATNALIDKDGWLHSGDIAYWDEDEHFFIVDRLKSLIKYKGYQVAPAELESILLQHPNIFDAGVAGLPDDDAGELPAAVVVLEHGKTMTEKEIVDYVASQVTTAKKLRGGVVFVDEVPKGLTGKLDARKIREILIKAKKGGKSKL
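Purified P. pyralis luciferase, 10 nM final, with Km-level 10 uM D-luciferin and 10 uM ATP in 50 mM Tris acetate pH 7.5, 10 mM Mg acetate, 0.01% Tween-20, 0.05% BSA; 6-point qHTS titration about 60 µM downward; luminescence read.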
ELG1 genotox: genotoxicity induction in ELG1-luciferase HEK293T cells; Potency, µM (doses to about 46 µM), inactives show at the top dose activity change, positive = activation, actives largely listed as activators; HEK293T ELG1-luciferase reporter, luminescence, 16 h; 330,000 compounds, 1.3% hits; note: % of control where 0% means no effect; nearly all actives have a fitted effect of over 60% in size
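Genotoxic stress is detected as increased luminescence from luciferase-tagged ELG1 in HEK293T cells, measured with ONE-Glo after a 16 hr treatment at 37 °C.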
* = called active by the depositor; u = inconclusive; x = no result given. The list is not random: actives were taken first. Their share in the collection is about 7.5%. Calls come from the whole dose curve; as a rule, active = well fitted curve in the direction sought with a large enough effect; inconclusive = small, poorly fitted or top-dose-only effect, or another doubt; inactive = no such curve, though single readings can be large; an effect the other way counts as inactive or inconclusive. Potency is the fitted concentration of half-maximal effect.

SMILES	NPC1 prom act	Luc counter	SMN2 splice up	Rab9 promoter act	FLuc modulator	ELG1 genotox
Cc1ccc2nc(N/C(=N/S(=O)(=O)c3ccc(F)cc3F)c3ccccc3)sc2c1	1%	x	x	11%	u	11%
O=S(=O)(Nc1cccc(-c2ccc(N3CCCC3)nn2)c1)c1ccccc1C(F)(F)F	x	x	x	x	17µM*	x
CCOc1ccc(NC(=O)c2ccc(NCC(=O)N3CCCCCC3)cc2)cc1	26%	-7%	-4%	9%	11µM*	-7%
CC(=O)c1sc(Nc2nc3cc4c(cc3s2)OCO4)nc1C	3.5µM*	3%	11µM*	2µM*	3.8µM*	u
COc1ccc(NC(=O)c2cccc(NC(=O)c3ccccc3)c2)c(OC)c1	-9%	x	x	2%	19µM*	-3%
CNc1ccc(Br)cc(C(=O)/C=C/c2cccc(OC)c2OC)c1=O	-1%	-5%	x	-5%	u	-13%
COC(=O)c1ccc(OC(=O)c2cccnc2SC)cc1	0%	x	x	-3%	u	7%
Cc1ccc(C(=O)NCC(=O)Nc2ccc3c(c2)OCCO3)cc1	-4%	x	x	12%	-5%	1%
O=C(COc1coc(CN2CCc3ccccc3C2)cc1=O)N1CCOCC1	-3%	x	x	1%	-1%	4%
Cc1ccc(-c2cc(C(=O)NNC(=O)c3csc(N4CCOCC4)n3)c3ccccc3n2)cc1	2%	x	x	13%	13µM*	-7%
O=C(/C=C/c1ccc(Cl)cc1Cl)N1CCc2ccccc21	1.6µM*	-23%	2.5µM*	0.79µM*	0.6µM*	6.5µM*
CCOc1ccc(-c2cc(C(=O)Oc3ccc(C#N)cc3)no2)cc1	x	x	x	x	-1%	x
O=C(Cn1c(=O)oc2ccccc21)Nc1ccc2c(c1)OCCO2	-3%	6%	16%	-5%	-10%	0%
COc1ccccc1NC(=O)CCS(=O)(=O)c1ccc2nc(C)sc2c1	x	x	x	x	-1%	x
Cn1cc(CCNC(=O)c2ccc3nc(Cc4ccccc4F)oc3c2)cn1	2.5µM*	x	x	1.6µM*	5.4µM*	u
CNC(=O)c1c(NC(=O)c2ccc3ncsc3c2)sc(C)c1C	-1%	x	x	1%	u	24%
COC(=O)Cc1ccc(NC(=S)NC(C)(C)C)cc1	5%	4%	8%	13%	13µM*	3%
Cc1ccc(-c2ocnc2C(=O)Nc2ccccc2NC(=O)c2ccccn2)cc1	0%	x	x	1%	15µM*	-19%
CSc1ccc(C2Nc3cccc4cccc(c34)N2)cc1	u	x	x	20%	21µM*	-2%
O=C(Oc1ccc(/C=N/NC(=O)c2ccccn2)cc1)c1cccc(Br)c1	4µM*	x	x	3.5µM*	-6%	16µM*
CC1=NN(c2cccc(F)c2)C(=O)/C1=C/c1ccc(N(C)C)cc1	11%	x	x	6%	5.4µM*	-3%
O=C(/C=C/c1ccccc1)c1ccc(NC2=NCCCS2)cc1	u	9%	20%	u	4.3µM*	u
COc1ccccc1CNC(=O)c1csc(Cc2ccc(Cl)cc2)n1	-4%	-3%	5%	0%	0%	-3%
O=C(CCOc1ccccc1)Nc1nnc(-c2ccc3c(c2)OCCO3)o1	6%	-1%	-24%	10%	11µM*	-6%
COc1ccc(/C=C2/C(=O)N(c3ccccc3)N=C2C)cc1Br	-7%	x	x	-4%	13µM*	16%
SMILES	NPC1 prom act	Luc counter	SMN2 splice up	Rab9 promoter act	FLuc modulator	ELG1 genotox
CCCCCC(=O)c1c(C)[nH]c(C(=O)OCC)c1C	5%	-3%	-1%	6%	u	0%
Nc1nc(SCc2ccc(Cl)cc2)ns1	19%	-2%	4%	15%	u	17%
COc1ccc(C2=NCC(CSc3nnc(-c4ccc5c(c4)OCO5)o3)S2)cc1 (stereo not given)	0%	0%	-22%	u	9.5µM*	-1%
O=C(O)c1cc(N2N=C(C(F)(F)F)/C(=C/C=C/c3ccco3)C2=O)ccc1Cl	-4%	u	x	-3%	24µM*	-2%
S=C(Nc1ccc(N2CCOCC2)cc1)Nc1ccc2nc(-c3ccco3)c(-c3ccco3)nc2c1	1%	0%	-12%	4%	15µM*	-2%
O=C(Nc1nnc(C2CCCCC2)s1)c1ccc(Br)s1	0.5µM*	3%	3.2µM*	1.8µM*	u	u
COc1ccc(C2CC2/C(C)=N/OC(=O)c2cccs2)cc1 (stereo not given)	0%	-2%	11%	0%	24µM*	1%
COc1cccc(NC(=O)Nc2ccc3nc(C)c(C)nc3c2)c1	23%	x	x	26%	u	-7%
CC(C)Nc1ncnc2c1cnn2-c1ccc(Cl)cc1	0.28µM*	-3%	1.3µM*	0.32µM*	0.54µM*	0.37µM*
CCOc1ccc(S(=O)(=O)c2cn(C)c3cc(OC)c(OC)cc3c2=O)cc1	-1%	x	x	-7%	1%	-4%
CC(=O)c1cccc(Nc2nc(-c3cccnc3)cs2)c1	3.5µM*	x	x	u	11µM*	7%
COc1ccc(C)cc1NC(=O)c1cc2c(=O)n(Cc3cccnc3)ccc2nc1C	x	x	x	x	-3%	x
Cc1ccc(S(=O)(=O)N2CCCCC2)cc1	-3%	x	x	1%	-2%	-3%
Cc1cc(-c2nnc(SCC(=O)Nc3ccc(F)cc3F)n2N)n[nH]1	1%	x	x	-1%	0%	0%
O=C(N/N=C/c1ccc(OCc2ccc(F)cc2)cc1)c1ccccc1	9%	3%	7%	-2%	-4%	11%
COc1ccc(C(=O)N/N=C/c2ccccn2)cc1OC	-1%	x	x	9%	-6%	-1%
CCCc1nc2sc3c(c2c(=O)[nH]1)CCCC3	-2%	-2%	x	1%	u	1%
CCC1(CC)NC(=O)N(CC(=O)OCC(=O)c2ccccc2OC)C1=O	-2%	x	x	1%	1%	3%
c1ccc(-n2ncc3c(NCc4cccnc4)ncnc32)cc1	u	-1%	38%	u	17µM*	u
CC(C)Oc1ccc(CNC(=O)c2cccc(NC(=O)c3nsc4ccccc34)c2)cc1	x	x	x	x	9.5µM*	x
c1ccc(-n2ncc3c2ncn2nc(-c4ccco4)nc32)cc1	3.2µM*	-9%	11µM*	1.1µM*	0.85µM*	1.6µM*
O=C(Nc1cccnc1)c1sc(Nc2ccccc2F)nc1-c1ccccc1	1%	x	x	u	-1%	11%
Cc1c(C(=O)OCCOc2ccccc2)[nH]c2c1C(=O)CCC2	4.5µM*	-4%	3.5µM*	u	0.95µM*	u
O=C(Nc1nc2c(s1)CCCC2=O)c1cnccn1	u	u	20µM*	u	u	23µM*
O=c1/c(=C\c2cccn2-c2ccccc2)sc2nc3ccccc3n12	u	x	x	2.5µM*	u	4.6µM*
COC(=O)c1ccc(NC(=O)c2ccc(OC(C)=O)c(OC)c2)cc1	u	-8%	u	u	11µM*	u
